# Laboratory results: PubChem BioAssay (EPA / NIEHS)
# Records with an inconclusive call do not appear. Calls of active or inactive are those of the source. How the source made its calls, unless noted: active means hit-call score of the fitted dose curve at least 0.9, where 1 is the maximum; inactive means score below 0.9.
# What was measured:
# [1] = biological target: Paired box protein Pax-6 (Homo sapiens) (UniProt P26367); assay: ATG_Pax6_CIS: Attagene CIS-FACTORIAL HepG2 Assay for human Paired Box 6 (PAX6) (AID 2282956); settings: HepG2 CIS-FACTORIAL PAX6 reporter transcription, RNA readout; actives raise or lower the signal
# Chain of Paired box protein Pax-6 (Homo sapiens) (P26367 whole entry, looked up): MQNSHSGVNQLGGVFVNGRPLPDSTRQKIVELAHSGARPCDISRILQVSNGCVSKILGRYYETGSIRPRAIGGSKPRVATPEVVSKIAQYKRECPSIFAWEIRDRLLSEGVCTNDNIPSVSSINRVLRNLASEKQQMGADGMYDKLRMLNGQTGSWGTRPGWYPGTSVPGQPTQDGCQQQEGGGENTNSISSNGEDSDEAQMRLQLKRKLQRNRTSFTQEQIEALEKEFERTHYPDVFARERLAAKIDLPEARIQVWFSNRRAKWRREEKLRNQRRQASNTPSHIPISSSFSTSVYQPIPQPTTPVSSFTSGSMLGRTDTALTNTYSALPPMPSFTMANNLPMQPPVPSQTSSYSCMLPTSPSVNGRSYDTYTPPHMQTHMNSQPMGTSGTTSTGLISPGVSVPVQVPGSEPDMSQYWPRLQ
# Outline: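 Values derive from bidirectional curve fitting of reporter mRNA signal relative to DMSO. HepG2 cells bearing transfected cis-regulated MRTUs were exposed for 24 h; transcripts were read by RT-PCR and capillary electrophoresis.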
# [2] = ATG_RORE_CIS: Attagene CIS-FACTORIAL HepG2 Assay for human RAR-related Orphan Receptor Element (RORE) (AID 2282959); settings: HepG2 Attagene cis-factorial RORE reporter, mRNA; actives raise or lower the signal
# Outline: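 Readout: fluorescent reporter mRNA by RT-PCR plus capillary electrophoresis, 24 h after dosing transfected HepG2 cells. Endogenous transcription factor activity on a cis promoter element is measured. Gain or loss of signal fitted against DMSO.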
# [3] = ATG_Sox_CIS: Attagene CIS-FACTORIAL HepG2 Assay for human SRY-box transcription factor (SOX) (AID 2282960); settings: HepG2 Attagene cis-factorial SOX reporter, mRNA; actives raise or lower the signal
# Outline: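 Read-out: fluorescent RT-PCR products of SOX1-linked reporter transcripts resolved by capillary electrophoresis, fitted bidirectionally against DMSO. Transiently transfected HepG2 cells, 24 h after chemical exposure, endogenous transcription factor activity.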
# [4] = biological target: Transcription factor Sp1 (Homo sapiens) (UniProt P08047); assay: ATG_Sp1_CIS: Attagene CIS-FACTORIAL HepG2 Assay for human Specificity Protein 1 (Sp1) (AID 2282961); settings: HepG2 Sp1 cis-reporter transcription, actives raise or lower the signal
# Chain of Transcription factor Sp1 (Homo sapiens) (P08047 whole entry, looked up): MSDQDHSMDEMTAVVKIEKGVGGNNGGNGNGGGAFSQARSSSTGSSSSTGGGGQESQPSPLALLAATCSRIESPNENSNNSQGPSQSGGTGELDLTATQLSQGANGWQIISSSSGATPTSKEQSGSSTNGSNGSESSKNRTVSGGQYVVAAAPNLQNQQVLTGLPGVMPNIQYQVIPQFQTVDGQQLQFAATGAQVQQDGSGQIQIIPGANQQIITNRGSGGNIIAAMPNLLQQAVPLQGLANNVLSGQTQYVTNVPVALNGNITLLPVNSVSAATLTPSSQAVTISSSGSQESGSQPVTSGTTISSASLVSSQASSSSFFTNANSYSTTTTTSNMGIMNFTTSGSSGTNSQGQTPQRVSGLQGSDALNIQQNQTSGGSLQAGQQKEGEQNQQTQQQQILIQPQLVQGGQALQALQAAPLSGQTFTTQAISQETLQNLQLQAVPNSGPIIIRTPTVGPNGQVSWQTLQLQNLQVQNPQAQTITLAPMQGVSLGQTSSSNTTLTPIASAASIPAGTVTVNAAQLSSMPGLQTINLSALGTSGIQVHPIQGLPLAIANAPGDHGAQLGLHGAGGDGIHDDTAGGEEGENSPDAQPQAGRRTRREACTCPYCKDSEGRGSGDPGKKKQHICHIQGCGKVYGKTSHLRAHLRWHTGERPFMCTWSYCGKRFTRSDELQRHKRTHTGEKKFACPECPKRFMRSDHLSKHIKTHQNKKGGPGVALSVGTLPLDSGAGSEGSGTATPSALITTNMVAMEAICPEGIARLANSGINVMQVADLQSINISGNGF
# Outline: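 Read-out: fluorescence of 6-FAM-labeled, HpaI-digested RT-PCR products separated by capillary electrophoresis. HepG2 cells carried transfected cis-element reporter units and were exposed to chemicals for 24 h; gain or loss of signal fitted relative to DMSO.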
# [5] = ATG_SREBP_CIS: Attagene CIS-FACTORIAL HepG2 Assay for human Sterol Regulatory Element Binding (SREBP) (AID 2282962); settings: HepG2 Attagene cis-factorial SREBP reporter, mRNA; actives raise or lower the signal
# Outline: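 Values derive from bidirectional curve fitting with DMSO as baseline. The underlying measurement is reporter mRNA from cis-element-regulated units in transiently transfected HepG2, quantified by RT-PCR and capillary electrophoresis after 24 h exposure.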
# [6] = biological target: Signal transducer and activator of transcription 3 (Homo sapiens) (UniProt P40763); assay: ATG_STAT3_CIS: Attagene CIS-FACTORIAL HepG2 Assay for human Signal Transducer and Activator of Transcription 3 (STAT3) (AID 2282963); settings: HepG2, Attagene cis-factorial STAT3 reporter transcription; actives raise or lower the signal
# Chain of Signal transducer and activator of transcription 3 (Homo sapiens) (P40763 whole entry, looked up): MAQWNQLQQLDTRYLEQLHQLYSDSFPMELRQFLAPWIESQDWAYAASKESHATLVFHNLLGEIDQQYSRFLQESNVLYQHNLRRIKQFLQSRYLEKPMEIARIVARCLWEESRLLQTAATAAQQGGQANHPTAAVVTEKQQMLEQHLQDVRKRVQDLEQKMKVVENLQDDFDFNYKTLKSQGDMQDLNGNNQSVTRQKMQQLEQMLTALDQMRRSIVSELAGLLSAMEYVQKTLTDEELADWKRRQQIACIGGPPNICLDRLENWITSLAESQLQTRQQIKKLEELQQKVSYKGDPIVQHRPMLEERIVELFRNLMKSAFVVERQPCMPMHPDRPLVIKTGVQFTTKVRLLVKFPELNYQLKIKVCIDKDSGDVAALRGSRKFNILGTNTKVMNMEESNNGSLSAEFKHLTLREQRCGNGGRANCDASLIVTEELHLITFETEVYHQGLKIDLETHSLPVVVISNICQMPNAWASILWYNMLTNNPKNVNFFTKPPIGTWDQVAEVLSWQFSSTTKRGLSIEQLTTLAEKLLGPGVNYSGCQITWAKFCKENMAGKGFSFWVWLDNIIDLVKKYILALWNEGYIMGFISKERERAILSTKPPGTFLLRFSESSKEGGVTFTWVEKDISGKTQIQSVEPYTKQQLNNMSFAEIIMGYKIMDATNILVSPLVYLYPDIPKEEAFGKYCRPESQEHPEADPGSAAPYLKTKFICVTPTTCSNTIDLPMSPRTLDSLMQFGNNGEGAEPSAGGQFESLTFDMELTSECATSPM
# Outline: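 Cis-factorial format: endogenous transcription factors in HepG2 drive transfected reporter units. After 24 h treatment, reporter RNA was reverse-transcribed, amplified, FAM-labelled and HpaI-digested before CE analysis; activity scored in both directions against DMSO.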
# [7] = ATG_TA_CIS: Attagene CIS-FACTORIAL HepG2 Assay for human TA Basal Promoter (AID 2282964); settings: HepG2 Attagene CIS-factorial TA basal promoter reporter; actives raise or lower the signal
# Outline: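 Transfected HepG2, 24 h compound exposure; RNA → RT-PCR → FAM primer extension → HpaI cut → CE fluorescence. Gain/loss-of-signal fitted against DMSO negative control. Background-control readout.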
# [8] = ATG_TCF_b_cat_CIS: Attagene CIS-FACTORIAL HepG2 Assay for human T-Cell-Factor with beta-catenin (TCF/b-cat) (AID 2282965); settings: HepG2 TCF/beta-catenin cis-reporter transcription, actives raise or lower the signal
# Outline: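 Endogenous TCF/LEF activity read as reporter transcript level via RT-PCR and capillary electrophoresis fluorescence in transfected HepG2, 24 h exposure; gain or loss of signal fitted against DMSO controls.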
# [9] = ATG_TAL_CIS: Attagene CIS-FACTORIAL HepG2 Assay for human TAL Basal Promoter (AID 2282966); settings: HepG2 Attagene cis-factorial TAL promoter reporter; actives raise or lower the signal;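 further: background control endpoint measuring basal TAL promoter reporter mRNA not a specific factor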
# Outline: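 Human hepatoma HepG2 cells, transfected with promoter-regulated reporter units, were treated 24 h. Reporter transcript levels, measured through RT-PCR and capillary electrophoresis, were fitted for gain or loss relative to DMSO.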
# [10] = ATG_TGFb_CIS: Attagene CIS-FACTORIAL HepG2 Assay for human Transforming Growth Factor (TGF) (AID 2282967); settings: HepG2 Attagene CIS TGFb reporter, mRNA transcription; actives raise or lower the signal
# Outline: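 Readout: fluorescently labeled reporter cDNA fragments resolved by capillary electrophoresis after RT-PCR. Transfected HepG2 cells dosed for 24 h; endogenous TF activity at TGFB1-linked cis element; gain or loss fitted relative to DMSO.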
# [11] = ATG_VDRE_CIS: Attagene CIS-FACTORIAL HepG2 Assay for human Vitamin D Receptor Element (VDRE) (AID 2282968); settings: HepG2 VDRE cis-reporter transcription, actives raise or lower the signal
# Outline: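 Measures endogenous factor activity through cis-element-driven reporter transcripts in transiently transfected HepG2. Cells are treated 24 h; reporter mRNA is quantified by RT-PCR and capillary electrophoresis; fitting is bidirectional.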
# [12] = biological target: X-box-binding protein 1 (Homo sapiens) (UniProt P17861); assay: ATG_Xbp1_CIS: Attagene CIS-FACTORIAL HepG2 Assay for human X-box Binding Protein 1 (XBP1) (AID 2282972); settings: HepG2 XBP1 cis-element reporter, Attagene multiplex; actives raise or lower the signal
# Chain of X-box-binding protein 1 (Homo sapiens) (P17861 whole entry, looked up): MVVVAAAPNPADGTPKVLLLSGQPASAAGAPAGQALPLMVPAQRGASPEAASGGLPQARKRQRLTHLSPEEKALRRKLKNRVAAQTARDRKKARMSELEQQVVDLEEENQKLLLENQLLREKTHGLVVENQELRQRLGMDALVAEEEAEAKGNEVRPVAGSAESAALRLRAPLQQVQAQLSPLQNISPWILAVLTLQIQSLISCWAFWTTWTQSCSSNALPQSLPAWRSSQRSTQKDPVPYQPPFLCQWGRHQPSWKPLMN
# Outline: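 Human hepatoma HepG2, cis-element reporter system, 24 h treatment; mRNA quantified by RT-PCR/CE fluorescence; fit relative to DMSO.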
# [13] = ATG_GAL4_TRANS: Attagene TRANS-FACTORIAL HepG2 Assay for GAL4 (Internal Marker) (AID 2282976; active means hit-call score of the fitted dose curve at least 0.9, where 1 is the maximum); settings: HepG2 Attagene TRANS GAL4 internal marker reporter
# Outline: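 Liver HepG2 line bearing multiplexed GAL4-UAS reporter constructs; 24 h chemical treatment. Transcripts were quantified as fluorescent fragments on capillary electrophoresis after RT-PCR and HpaI cut, with activity fitted upward from DMSO.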
# [14] = ATG_PPRE_CIS: Attagene CIS-FACTORIAL HepG2 Assay for human Peroxisome Proliferator-activated Response Element (PPRE) (AID 2282958); settings: HepG2 PPRE cis-element reporter, Attagene transcription factor profiling; actives raise or lower the signal
# Outline: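 Read-out: fluorescent reporter mRNA fragments resolved by capillary electrophoresis after RT-PCR. HepG2 cells carried transiently transfected PPRE-driven cis reporter constructs and were dosed for 24 h; gain or loss of signal fitted relative to DMSO.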
# [15] = biological target: Estrogen receptor (Homo sapiens) (UniProt P03372); assay: ATG_ERa_TRANS: Attagene TRANS-FACTORIAL HepG2 Assay for human Estrogen Receptor alpha (ERa) (AID 2282970; active means hit-call score of the fitted dose curve at least 0.9, where 1 is the maximum); settings: HepG2 Attagene TRANS ERa GAL4 reporter, mRNA
# Chain of Estrogen receptor (Homo sapiens) (P03372 whole entry, looked up, the tested form may be a part): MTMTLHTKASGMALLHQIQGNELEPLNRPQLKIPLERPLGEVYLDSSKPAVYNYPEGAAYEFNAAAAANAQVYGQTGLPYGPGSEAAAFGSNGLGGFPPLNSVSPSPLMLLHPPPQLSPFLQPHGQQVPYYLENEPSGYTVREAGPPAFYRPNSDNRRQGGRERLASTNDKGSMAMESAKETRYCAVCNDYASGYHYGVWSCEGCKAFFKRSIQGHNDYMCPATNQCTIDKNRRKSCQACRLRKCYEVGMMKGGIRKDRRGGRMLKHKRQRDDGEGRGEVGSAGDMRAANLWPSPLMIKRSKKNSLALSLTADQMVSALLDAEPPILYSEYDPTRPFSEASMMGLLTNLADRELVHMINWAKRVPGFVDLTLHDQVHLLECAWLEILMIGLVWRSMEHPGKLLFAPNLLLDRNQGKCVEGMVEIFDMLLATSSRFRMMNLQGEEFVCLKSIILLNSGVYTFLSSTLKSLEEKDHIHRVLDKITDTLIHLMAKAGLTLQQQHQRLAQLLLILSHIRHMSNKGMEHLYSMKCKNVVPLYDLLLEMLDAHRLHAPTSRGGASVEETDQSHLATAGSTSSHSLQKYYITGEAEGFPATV
# Outline: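 Signal derives from fluorescence of labelled reporter PCR fragments separated by capillary electrophoresis. HepG2 cells transiently carrying multiple GAL4-UAS reporter units were treated 24 hours, and induction above DMSO baseline was fitted as activity.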
# [16] = biological target: Nuclear receptor subfamily 1 group I member 3 (Homo sapiens) (UniProt Q14994); assay: ATG_CAR_TRANS: Attagene TRANS-FACTORIAL HepG2 Assay for human Constitutive Androstane Receptor (CAR) (AID 2282969; active means hit-call score of the fitted dose curve at least 0.9, where 1 is the maximum;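 further: activators raise reporter mRNA above DMSO so AC50 marks induction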); settings: HepG2 Attagene TRANS-FACTORIAL CAR reporter
# Chain of Nuclear receptor subfamily 1 group I member 3 (Homo sapiens) (Q14994 whole entry, looked up, the tested form may be a part): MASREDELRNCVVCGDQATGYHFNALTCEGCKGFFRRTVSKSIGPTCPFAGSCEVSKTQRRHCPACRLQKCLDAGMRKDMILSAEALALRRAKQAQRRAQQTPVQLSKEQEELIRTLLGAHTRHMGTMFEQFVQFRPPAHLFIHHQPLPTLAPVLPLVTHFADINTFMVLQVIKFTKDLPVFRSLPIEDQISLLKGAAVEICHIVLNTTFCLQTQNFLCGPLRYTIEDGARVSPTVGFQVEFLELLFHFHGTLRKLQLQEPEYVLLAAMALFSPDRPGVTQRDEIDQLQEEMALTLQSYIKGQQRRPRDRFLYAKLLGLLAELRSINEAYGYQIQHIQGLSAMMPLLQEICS
# Outline: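 Signal is reporter mRNA induction relative to DMSO, measured 24 h after dosing by RT-PCR with fluorescent primer extension and capillary electrophoresis. Human HepG2 liver cells carried transiently transfected chimeric NR-Gal4/GAL4-UAS reporter constructs.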
# [17] = biological target: Steroid hormone receptor ERR1 (Homo sapiens) (UniProt P11474); assay: ATG_ERRa_TRANS: Attagene TRANS-FACTORIAL HepG2 Assay for human Estrogen-Related Receptor alpha (ERRa) (AID 2282971; active means hit-call score of the fitted dose curve at least 0.9, where 1 is the maximum); settings: HepG2 Attagene TRANS reporter, ERRa transactivation
# Chain of Steroid hormone receptor ERR1 (Homo sapiens) (P11474 whole entry, looked up, the tested form may be a part): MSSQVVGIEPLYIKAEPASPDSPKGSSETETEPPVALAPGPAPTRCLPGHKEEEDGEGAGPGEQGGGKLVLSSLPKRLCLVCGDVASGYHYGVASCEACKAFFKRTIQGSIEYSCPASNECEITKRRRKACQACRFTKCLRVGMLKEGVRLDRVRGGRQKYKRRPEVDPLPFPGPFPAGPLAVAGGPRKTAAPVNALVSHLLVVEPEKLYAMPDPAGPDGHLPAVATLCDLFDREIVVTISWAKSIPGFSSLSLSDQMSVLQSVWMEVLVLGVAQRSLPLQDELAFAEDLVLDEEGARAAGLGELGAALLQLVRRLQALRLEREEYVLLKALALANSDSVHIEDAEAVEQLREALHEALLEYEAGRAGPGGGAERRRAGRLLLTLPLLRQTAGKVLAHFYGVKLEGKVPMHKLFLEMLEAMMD
# Outline: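 Signal gain relative to DMSO for an ERRa-Gal4 chimeric receptor, read as reporter mRNA by RT-PCR/capillary electrophoresis. Human HepG2 liver cells, transient multiplex reporter transfection, 24 h chemical exposure.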
# [18] = biological target: Estrogen-related receptor gamma (Homo sapiens) (UniProt P62508); assay: ATG_ERRg_TRANS: Attagene TRANS-FACTORIAL HepG2 Assay for human Estrogen-Related Receptor gamma (ERRg) (AID 2282977; active means hit-call score of the fitted dose curve at least 0.9, where 1 is the maximum;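 further: hits increase reporter signal over DMSO so potencies reflect activators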); settings: HepG2 Attagene TRANS reporter, ERRg transactivation
# Chain of Estrogen-related receptor gamma (Homo sapiens) (P62508 whole entry, looked up, the tested form may be a part): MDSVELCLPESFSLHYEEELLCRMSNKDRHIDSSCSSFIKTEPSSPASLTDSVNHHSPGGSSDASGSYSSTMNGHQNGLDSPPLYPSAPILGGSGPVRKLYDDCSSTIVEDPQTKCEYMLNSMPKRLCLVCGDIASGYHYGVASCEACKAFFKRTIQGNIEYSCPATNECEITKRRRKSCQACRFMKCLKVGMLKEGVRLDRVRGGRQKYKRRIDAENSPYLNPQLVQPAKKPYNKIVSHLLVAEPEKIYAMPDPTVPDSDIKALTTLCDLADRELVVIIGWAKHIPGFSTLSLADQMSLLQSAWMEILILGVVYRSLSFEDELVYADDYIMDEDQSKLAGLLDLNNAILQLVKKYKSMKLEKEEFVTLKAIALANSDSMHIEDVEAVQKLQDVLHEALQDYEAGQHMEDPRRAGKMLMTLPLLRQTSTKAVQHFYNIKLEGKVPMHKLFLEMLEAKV
# Outline: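 Readout: fluorescent reporter-mRNA fragments resolved by capillary electrophoresis after RT-PCR and HpaI cut. Cells: transiently transfected HepG2 carrying GAL4-UAS reporters driven by exogenous NR-Gal4 chimeras, dosed 24 h. Activity fitted upward relative to DMSO baseline.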
# [19] = ATG_M_19_TRANS: Attagene TRANS-FACTORIAL HepG2 Assay for M19 Transcription Factor (Internal Marker) (AID 2282974; active means hit-call score of the fitted dose curve at least 0.9, where 1 is the maximum); settings: HepG2 Attagene TRANS-FACTORIAL M19 internal marker reporter
# Outline: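 24 h chemical exposure of transiently transfected HepG2 (MRTU library). RNA → oligo(dT) RT → PCR → 6-FAM labelling → HpaI cut → CE fluorescence. Positive-direction fit vs DMSO baseline; background internal-marker readout.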
smiles,measurement,setting,value
CCOc1nc(F)cc2nc(S(=O)(=O)Nc3c(Cl)cccc3C(=O)OC)nn12,outcome,[1],inactive
same,outcome,[2],inactive
same,outcome,[3],inactive
same,outcome,[4],inactive
same,outcome,[5],inactive
same,outcome,[6],inactive
same,outcome,[7],inactive
same,outcome,[8],inactive
same,outcome,[9],inactive
same,outcome,[10],inactive
same,AC50,[11],16.6 µM (active)
same,outcome,[12],inactive
same,outcome,[13],inactive
CCCCCCCCCCCCCCCC[n+]1ccccc1,outcome,[1],inactive
same,AC50,[14],8.82 µM (active)
same,outcome,[2],inactive
same,outcome,[3],inactive
same,outcome,[4],inactive
same,outcome,[5],inactive
same,outcome,[7],inactive
same,outcome,[8],inactive
same,outcome,[9],inactive
same,AC50,[10],45.8 µM (active)
same,AC50,[11],3.87 µM (active)
same,outcome,[12],inactive
Cc1oncc1C(=O)Nc1ccc(C(F)(F)F)cc1,outcome,[1],inactive
same,AC50,[14],100 µM (active)
same,outcome,[2],inactive
same,outcome,[3],inactive
same,outcome,[4],inactive
same,outcome,[5],inactive
same,outcome,[6],inactive
same,outcome,[8],inactive
same,outcome,[9],inactive
same,outcome,[10],inactive
same,outcome,[15],inactive
same,outcome,[12],inactive
same,outcome,[13],inactive
CCN(CCO)c1cccc(C)c1,outcome,[1],inactive
same,outcome,[14],inactive
same,outcome,[3],inactive
same,outcome,[4],inactive
same,outcome,[5],inactive
same,outcome,[6],inactive
same,outcome,[7],inactive
same,outcome,[8],inactive
same,outcome,[9],inactive
same,outcome,[10],inactive
same,outcome,[11],inactive
same,outcome,[16],inactive
same,outcome,[15],inactive
same,outcome,[17],inactive
same,outcome,[12],inactive
same,outcome,[13],inactive
same,outcome,[18],inactive
CC(=O)c1ccc2c(c1)CCCC2,outcome,[1],inactive
same,outcome,[14],inactive
same,outcome,[3],inactive
same,outcome,[5],inactive
same,outcome,[6],inactive
same,outcome,[7],inactive
same,outcome,[8],inactive
same,outcome,[9],inactive
same,outcome,[10],inactive
same,outcome,[11],inactive
same,outcome,[15],inactive
same,outcome,[12],inactive
COC(=O)C1=C(C)NC(C)=C(C(=O)OCC(C)C)C1c1ccccc1[N+](=O)[O-] (centres undefined),outcome,[1],inactive
same,outcome,[3],inactive
same,outcome,[4],inactive
same,outcome,[5],inactive
same,outcome,[6],inactive
same,outcome,[7],inactive
same,outcome,[8],inactive
same,outcome,[9],inactive
same,outcome,[10],inactive
same,outcome,[16],inactive
same,outcome,[12],inactive
same,outcome,[13],inactive
COc1ccc(C(Cl)=C(c2ccc(OC)cc2)c2ccc(OC)cc2)cc1,outcome,[1],inactive
same,outcome,[2],inactive
same,outcome,[3],inactive
same,outcome,[5],inactive
same,outcome,[6],inactive
same,outcome,[7],inactive
same,outcome,[8],inactive
same,outcome,[9],inactive
same,outcome,[10],inactive
same,AC50,[11],4.46 µM (active)
same,outcome,[16],inactive
same,outcome,[12],inactive
COC(=O)c1cc(Cl)ccc1[N+](=O)[O-],outcome,[1],inactive
same,outcome,[14],inactive
same,outcome,[2],inactive
same,outcome,[3],inactive
same,outcome,[4],inactive
same,outcome,[5],inactive
same,outcome,[6],inactive
same,outcome,[8],inactive
same,outcome,[9],inactive
same,outcome,[11],inactive
same,outcome,[16],inactive
same,outcome,[15],inactive
same,outcome,[12],inactive
same,outcome,[19],inactive
CN(C)CCCN(C)C,outcome,[1],inactive
same,outcome,[2],inactive
same,outcome,[3],inactive
same,outcome,[4],inactive
same,outcome,[5],inactive
same,outcome,[6],inactive
same,outcome,[7],inactive
same,outcome,[8],inactive
same,outcome,[9],inactive
same,outcome,[10],inactive
same,outcome,[11],inactive
same,outcome,[15],inactive
same,outcome,[12],inactive
same,outcome,[13],inactive
